System: ROCK1
Details: concentration: 1 μM,replicates: in singlicate; n = 1
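Note: KINOMEscan kinase panel screen.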

Row | SMILES | %Inh [%]
1 | C[C@@H](Oc1cc(-n2cnc3ccc(-c4ccncc4)cc32)sc1C(N)=O)c1ccccc1Cl [GSK483724] | 23
2 | CNC(=O)c1ccccc1Nc1nc(Nc2cccc(CS(C)(=O)=O)c2)ncc1C.O=CO [GSK1520489] | 89
3 | COc1cc2c(Nc3ccc(NC(=O)c4ccccc4)cc3)ncnc2cc1OCCCN1CCOCC1 [GSK301329] | 1
4 | O=C(Nc1ccc(Oc2ccc3nc(NC(=O)C4CC4)cn3n2)c(F)c1)c1cccn(-c2ccccc2)c1=O | 0
5 | COc1cc(Nc2nccc(N3CCC(NC(=O)c4cccc(C#N)c4)C3)n2)cc(OC)c1OC (stereo not shown) [GSK1379751] | 10
6 | CC(C)S(=O)(=O)N1CCN(Cc2ccc3c(c2)nc(NC(=O)c2ccsc2)n3C[C@H](O)c2ccccc2)CC1 [GW635815] | 66
7 | Cn1ccc2ncnc(Oc3ccc(NC(=O)Nc4cccc(C(F)(F)F)c4)c(F)c3)c21 | 0
8 | Cc1ccc2c(-c3ccnc(Nc4ccc(C(F)(F)F)cc4)n3)cnn2n1 [GW819776] | 54
9 | C[C@@H]1CNc2c(sc3ccc4nc(-c5ccncc5)ccc4c23)C(=O)N1 | 14
10 | Cn1ccc2ncnc(Oc3ccc(NC(=O)Nc4cccc(C(F)(F)F)c4)c(Cl)c3)c21 | 0
11 | COc1cccc(OC)c1C(=O)Nc1cccc(-c2nn3ccccc3c2-c2ccnc(Nc3cccc(F)c3)n2)c1 [GSK361065] | 0
12 | CN1CCN(CCCNc2nccc(-c3c(-c4ccc(F)cc4)nn4cc(C(N)=O)ccc34)n2)CC1 [GW622475] | 0
13 | CCCC(=O)Nc1n[nH]c2ncccc12 [SB-601436] | 0
14 | Cn1ccc2ncnc(Oc3ccc(NC(=O)Nc4cc(C(C)(C)C)on4)c(Cl)c3)c21 | 3
15 | Cl.c1ccc(Oc2ccc(Nc3ccnc4cc(-c5ccc(CN6CCNCC6)o5)ccc34)cc2)nc1 [GW567142] | 5
16 | CC(=O)Nc1ccc(-c2cc3ncnc(SCC(=O)O)c3s2)cc1 | 0
17 | Cc1ccc(Nc2ccnc(Nc3ccc4c(c3)CS(=O)(=O)C4)n2)cc1O.Cl [GW579362] | 48
18 | COc1cccc(C2=C(Nc3cccc(Cl)c3)C(=O)NC2=O)c1 [SB-341556] | 0
19 | OCCn1cc(-c2cnc3nnn(Cc4ccc5ncccc5c4)c3n2)cn1 | 0
20 | Cn1ccc2ncnc(Oc3ccc(NC(=O)Nc4cncc(C(F)(F)F)c4)c(Cl)c3)c21 | 0
21 | CN(c1cccc(CNc2nc(Nc3ccc4c(c3)CC(=O)N4)ncc2C(F)(F)F)c1)S(C)(=O)=O | 0
22 | Cl.Cl.NC[C@H](CC1CCCCC1)NC(=O)c1ccc(-c2ccnc3[nH]ccc23)s1 [GSK1581428] | 100
23 | N#Cc1cccc(C(=O)NC2CCN(c3ccnc(Nc4ccc(F)cc4)n3)C2)c1 (stereo not shown) [GSK1379708] | 0
24 | c1ccc(Oc2ccc(Nc3ccnc4ccc(-c5ccccn5)cc34)cc2)cc1 [GW407034] | 11

System: ROCK2
Details: concentration: 1 μM,replicates: in singlicate; n = 1

Row | SMILES | %Inh [%]
25 | O=C(Nc1ccccc1)c1cccc(Oc2ccc3nccn3n2)c1 | 0
26 | Cc1ccc(CC(=O)N2CCc3cc(-c4cn(C)c5ncnc(N)c45)ccc32)cc1 [GSK2634758] | 21
27 | COC(=O)c1cccc(NC(=O)NC2CCN(c3ccnc(NCc4ccc(F)cc4)n3)CC2)c1 [GSK1379860] | 19
28 | Cc1n[nH]c2cc(Nc3ccnc(Nc4cccc(CN5CCOCC5)c4)n3)ccc12 [GW682569] | 1
29 | CCN1CCN(CCCC(=O)Nc2n[nH]c3nc(-c4ccc(O)cc4)c(Br)cc23)CC1 [SB-731579] | 0
30 | COc1ccc(Nc2nccc(N3CCC(NC(=O)c4cccc(C#N)c4)C3)n2)cc1 (stereo not shown) [GSK1379730] | 14
31 | C[C@@H](Oc1cc(-n2cnc3cc(-c4ccncc4)ccc32)sc1C(N)=O)c1ccccc1Cl [GSK479719] | 49
32 | Cc1nnc(-c2ccc3occ(-c4ccc(S(C)=O)cc4)c3n2)o1 (stereo not shown) | 0
33 | Cn1cc(-c2cccc3c(N)c(C(N)=O)nnc23)cn1 | 20
34 | Cl.Nc1n[nH]c2cc(-c3ccccn3)ccc12 [GSK2189892] | 5
35 | COc1cccc(CNC(=O)NC2CCN(c3ccnc(Nc4cc(OC)c(OC)c(OC)c4)n3)C2)c1 (stereo not shown) [GSK1379765] | 76
36 | Cc1ccc(C(=O)Nc2ccc(Oc3ccc4nc(NC(=O)C5CC5)cn4c3)c(F)c2)c(=O)n1-c1ccccc1 | 0
37 | Cc1cccc2c(-c3ccncc3)c(-c3ccc(F)cc3)nn12.Cl [GW461487] | 12
38 | C[C@@H](Oc1cc(-n2cnc3ccc(-c4ccncc4)cc32)sc1C(N)=O)c1ccccc1Cl [GSK483724] | 19
39 | CNC(=O)c1ccccc1Nc1nc(Nc2cccc(CS(C)(=O)=O)c2)ncc1C.O=CO [GSK1520489] | 75
40 | COc1cc2c(Nc3ccc(NC(=O)c4ccccc4)cc3)ncnc2cc1OCCCN1CCOCC1 [GSK301329] | 0
41 | O=C(Nc1ccc(Oc2ccc3nc(NC(=O)C4CC4)cn3n2)c(F)c1)c1cccn(-c2ccccc2)c1=O | 0
42 | COc1cc(Nc2nccc(N3CCC(NC(=O)c4cccc(C#N)c4)C3)n2)cc(OC)c1OC (stereo not shown) [GSK1379751] | 35
43 | CC(C)S(=O)(=O)N1CCN(Cc2ccc3c(c2)nc(NC(=O)c2ccsc2)n3C[C@H](O)c2ccccc2)CC1 [GW635815] | 63

Row | SMILES | %Inh [%]
44 | Cn1ccc2ncnc(Oc3ccc(NC(=O)Nc4cccc(C(F)(F)F)c4)c(F)c3)c21 | 0
45 | Cc1ccc2c(-c3ccnc(Nc4ccc(C(F)(F)F)cc4)n3)cnn2n1 [GW819776] | 0
46 | C[C@@H]1CNc2c(sc3ccc4nc(-c5ccncc5)ccc4c23)C(=O)N1 | 1
47 | Cn1ccc2ncnc(Oc3ccc(NC(=O)Nc4cccc(C(F)(F)F)c4)c(Cl)c3)c21 | 26
48 | COc1cccc(OC)c1C(=O)Nc1cccc(-c2nn3ccccc3c2-c2ccnc(Nc3cccc(F)c3)n2)c1 [GSK361065] | 14
49 | CN1CCN(CCCNc2nccc(-c3c(-c4ccc(F)cc4)nn4cc(C(N)=O)ccc34)n2)CC1 [GW622475] | 20
50 | CCCC(=O)Nc1n[nH]c2ncccc12 [SB-601436] | 0
51 | Cn1ccc2ncnc(Oc3ccc(NC(=O)Nc4cc(C(C)(C)C)on4)c(Cl)c3)c21 | 0
52 | Cl.c1ccc(Oc2ccc(Nc3ccnc4cc(-c5ccc(CN6CCNCC6)o5)ccc34)cc2)nc1 [GW567142] | 32
53 | CC(=O)Nc1ccc(-c2cc3ncnc(SCC(=O)O)c3s2)cc1 | 0
54 | Cc1ccc(Nc2ccnc(Nc3ccc4c(c3)CS(=O)(=O)C4)n2)cc1O.Cl [GW579362] | 50
55 | COc1cccc(C2=C(Nc3cccc(Cl)c3)C(=O)NC2=O)c1 [SB-341556] | 0
56 | OCCn1cc(-c2cnc3nnn(Cc4ccc5ncccc5c4)c3n2)cn1 | 0
57 | Cn1ccc2ncnc(Oc3ccc(NC(=O)Nc4cncc(C(F)(F)F)c4)c(Cl)c3)c21 | 0
58 | CN(c1cccc(CNc2nc(Nc3ccc4c(c3)CC(=O)N4)ncc2C(F)(F)F)c1)S(C)(=O)=O | 17
59 | Cl.Cl.NC[C@H](CC1CCCCC1)NC(=O)c1ccc(-c2ccnc3[nH]ccc23)s1 [GSK1581428] | 98.9
60 | N#Cc1cccc(C(=O)NC2CCN(c3ccnc(Nc4ccc(F)cc4)n3)C2)c1 (stereo not shown) [GSK1379708] | 0
61 | c1ccc(Oc2ccc(Nc3ccnc4ccc(-c5ccccn5)cc34)cc2)cc1 [GW407034] | 0
